# Test results from PubChem BioAssay (Tox21).
# Activity calls are given as the source filed them. Calls follow the shape of the dose curve; as a rule, active = well fitted curve in the direction sought with a large enough effect in the repeat runs; inconclusive = weak or mixed curves; inactive = flat fitted curve, though single readings scatter.
# Assay: qHTS assay to test for compound auto fluorescence at 460 nm (blue) in HepG2 cells (AID 720687)
# Conditions: autofluorescence 405/460 nm, 1 h; series mostly up to 91.3 µM
# Text: U.S. Tox21 Program National Center for Advancing Translational Sciences [NCATS] NIH Chemical Genomics Center [NCGC] U.S. Environmental Protection Agency [EPA] National Institutes of Environmental Health Sciences [NIEHS] National Toxicology Program [NTP] U.S. Food and Drug Administration [FDA] Tox21 Assay Overview: Compound auto fluorescence often interferes with screening of the compound library against various biological targets and signaling pathways. Some of these compounds may have fluorophoric properties. Such properties may interfere with the assay outputs resulting in false positives and/or negatives. To decrease such complications and ensure the compound activities are relevant in terms of biological response, the Tox21 10K compound library was screened for auto fluorescence. From the fluorophores used as reporter signals in our screening assays, the auto fluorescence equivalencies of compounds against three fluorophores have been evaluated: Triamterene, Fluorescein and Rose Bengal sodium for blue, green and red fluorescence, respectively. The fluorescence intensities were measured using Excitation/Emission wavelengths at 405/460nm, 485/535nm and 540/590nm for blue, green and red labels, respectively. This assay includes the blue fluorescence data.
# Tox21 Assay Protocol Summary: 2,000 HepG2 cells in 5 uL of culture medium (MEM containing 10% FBS) per well were dispensed into black wall/clear bottom 1536-well plates using a Multidrop Combi Dispenser (ThermoFisher Scientific, Waltham, MA). The assay plates were incubated overnight at 37 C to allow cell attachment to the well bottom, followed by the transfer of 23 nL compound or DMSO vehicle by a pintool work station (Kalypsys , San Diego, CA). After the assay plates were incubated for 1 hr at 37 C and 5% CO2, fluorescence intensities in the assay plates were measured by an Envision (PerkinElmer, Shelton, CT) plate reader using three labels for measuring blue, green and red fluorescence at […] 460, 535 and 590 nm respectively.
# % is scaled to controls: 0 for no effect and ±100 for the full control effect.
SMILES,outcome,"fluorescence, % of fluorescent control"
CC(=O)c1cccc([N+](=O)[O-])c1,inactive,
CCOC(=O)NCCOc1ccc(Oc2ccccc2)cc1,inactive,
CCO[C@H](Cc1ccc(OCCc2ccc(OS(C)(=O)=O)cc2)cc1)C(=O)O,inactive,
CCN(CC)CCNc1ccc(CNC=O)c2sc3ccc(OC)cc3c(=O)c12,inactive,
O=C1OC(=O)C2C3C=CC(C3)C12 (stereo not given),inactive,
C[C@@H](c1ncncc1F)C(O)(Cn1cncn1)c1ccc(F)cc1F (stereo not given in full),inactive,
COS(=O)(=O)C(F)(F)F,inactive,
CCc1c(C(=O)NN2CCCCC2)nn(-c2ccc(Cl)cc2Cl)c1-c1ccc(Br)cc1,inactive,
CC(C)O.CC(C)O.CCOC(=O)/C=C(\C)O.CCOC(=O)/C=C(\C)O.[Ti],inactive,
Clc1ccc(Cn2c(CN3CCCC3)nc3ccccc32)cc1,,0.0474% [at 18.6 µM] (inactive)
CCCOC(C(=O)OC1CCN(C)CC1)(c1ccccc1)c1ccccc1,inactive,
O=C(O)c1ccccc1Cl,inactive,
COc1cc(Cl)ccc1Oc1ccc(Cl)cc1Cl,inactive,
c1ccc(CNCCNCc2ccccc2)cc1,inactive,
CC(=O)c1ccc2c(c1)N(CCCN(C)C)c1ccccc1S2,,-0.0528% [at 18.6 µM] (inactive)
CN(C)c1ccc(/C=C/c2ccc([N+](=O)[O-])cc2)cc1,,-0.0831% [at 3.72 µM] (inactive)
NCc1ccccc1Sc1ccccc1CO,inactive,
O=C1OC(CN2CCOCC2)CN1/N=C/c1ccc([N+](=O)[O-])o1 (stereo not given),,-0.0405% [at 18.6 µM] (inactive)
CCC(Cl)CCC(Cl)C(Cl)CC(Cl)C(Cl)C(Cl)CCl (stereo not given),inactive,
CCCCC,inactive,

SMILES,outcome,"fluorescence, % of fluorescent control"
CCCCCC[C@@H](O)C/C=C\CCCCCCCC(=O)OC,inactive,
CN(Cc1ccc(C(C)(C)C)cc1)Cc1cccc2ccccc12,inactive,
NCC(=O)O,inactive,
CCCCCCc1ccc(-c2ccc(C#N)cc2)cc1,inactive,
CC(C)C[C@H]1C(=O)N2CCC[C@H]2[C@]2(O)O[C@](NC(=O)[C@@H]3C=C4c5cccc6[nH]c(Br)c(c56)C[C@H]4N(C)C3)(C(C)C)C(=O)N12,inactive,
CCC(C)c1cc(C(C)(C)C)c(O)c(C(C)(C)C)c1 (stereo not given),inactive,
CCC(C)O (stereo not given),inactive,
Cc1ncc(CO)c(C=O)c1O,inactive,
O=C(Nc1ccccc1)c1ccccc1O,inactive,
COc1cccc(N(C)C(=S)Oc2ccc3c(c2)CCCC3)n1,inactive,
CCC(=O)O[C@]1(C(=O)CCl)[C@@H](C)C[C@H]2[C@@H]3CCC4=CC(=O)C=C[C@]4(C)[C@@]3(F)[C@@H](O)C[C@@]21C,inactive,
Cc1cccc(C)c1NC(=O)CN(CC(=O)O)CC(=O)O,inactive,
C=CC(=O)OCCOCCOCCOCCOC(=O)C=C,inactive,
OC(CN1CCC(Cc2ccc(F)cc2)CC1)c1ccc(Cl)cc1 (stereo not given),inactive,
C1CCCNCCC1,inactive,
O=[N+]([O-])c1ccc(NCCO)c(OCCO)c1,inactive,
CCCCCCCCCCCC(=O)OC[C@@H](O)[C@H]1OC[C@H](OCCO)[C@H]1OCCO,inactive,
CN(C)CCN(Cc1ccccc1)c1ccccn1,inactive,
Cc1oc(-c2ccccc2)nc1CCOc1cccc2c1ccn2CCC(=O)O,inactive,
C/C=C/C=C/CO,inactive,
